Conditions in all cases: mRNA level, 48 h; actives raise or lower the signal
Read-out in assay [1]: catalase (CAT), CAT (gene 847)
Nature of the assay: LTEA_HepaRG_CAT: Life Technologies and Expression Analysis (LTEA) Assay for catalase (CAT) using HepaRG (AID 2283452). In outline:
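HepaRG cells in serum-free induction medium, 0.5% DMSO vehicle, exposed 48 h in duplicate over 8 half-log concentrations from 100 uM. CAT mRNA measured by qRT-PCR, normalized to ACTB, GAPDH, POLR2A; bidirectional fit versus DMSO.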

Read-out in assay [2]: flavin-containing dimethylaniline monooxygenases 3 (FMO3), FMO3 (gene 2328)
Nature of the assay: LTEA_HepaRG_FMO3: Life Technologies and Expression Analysis (LTEA) Assay for flavin-containing dimethylaniline monooxygenases 3 (FMO3) using HepaRG (AID 2283453). In outline: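 HepaRG, 48 h exposure, 8-pt half-log series from 100 uM, 0.5% DMSO vehicle, duplicates; FMO3 transcript by Fluidigm TaqMan qRT-PCR, housekeeping-normalized; gain/loss fit vs DMSO.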

Read-out in assay [3]: Cytochrome P450 (CYP1A1), CYP1A1 (gene 1543)
Nature of the assay: LTEA_HepaRG_CYP1A1: Life Technologies and Expression Analysis (LTEA) Assay for Cytochrome P450 (CYP1A1) using HepaRG (AID 2283454). The gist of the method:
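Differentiated HepaRG cells in serum-free induction medium were exposed in duplicate for 48 h to eight half-log concentrations up to 100 uM in 0.5% DMSO. CYP1A1 mRNA was quantified by TaqMan qRT-PCR, normalized to ACTB, GAPDH and POLR2A.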

Read-out in assay [4]: CFLAR gene, CFLAR (gene 8837)
Nature of the assay: LTEA_HepaRG_CFLAR: Life Technologies and Expression Analysis (LTEA) Assay for CFLAR gene using HepaRG (AID 2283455). The gist of the method:
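Differentiated HepaRG cells in serum-free induction medium were exposed 48 h in duplicate to eight half-log concentrations up to 100 uM in 0.5% DMSO; mRNA measured by TaqMan qRT-PCR, normalized to ACTB, GAPDH, POLR2A; bidirectional fitting versus DMSO.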

Read-out in assay [5]: Forkhead box O1 (FOXO1), FOXO1 (gene 2308)
Nature of the assay: LTEA_HepaRG_FOXO1: Life Technologies and Expression Analysis (LTEA) Assay for Forkhead box O1 (FOXO1) using HepaRG (AID 2283456). In outline: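 Differentiated HepaRG cells, in serum-free induction medium with 0.5% DMSO, exposed 48 h in duplicate to 8-point half-log series from 100 uM. FOXO1 mRNA measured by TaqMan qRT-PCR, normalized to ACTB, GAPDH, POLR2A; bidirectional fit versus DMSO.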

Read-out in assay [6]: growth arrest and DNA damage 45 (GADD45A), GADD45A (gene 1647)
Nature of the assay: LTEA_HepaRG_GADD45A: Life Technologies and Expression Analysis (LTEA) Assay for growth arrest and DNA damage 45 (GADD45A) using HepaRG (AID 2283458). In outline:
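Human HepaRG liver cells are treated in duplicate for 48 h with chemicals in 0.5% DMSO, highest concentration 100 uM. Expression is read by qRT-PCR and analyzed in both directions against vehicle.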

Read-out in assay [7]: Forkhead box O3 (FOXO3), FOXO3 (gene 2309)
Nature of the assay: LTEA_HepaRG_FOXO3: Life Technologies and Expression Analysis (LTEA) Assay for Forkhead box O3 (FOXO3) using HepaRG (AID 2283459). The gist of the method: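 Differentiated human HepaRG cells, 48 h post-plating, exposed in duplicate for 48 h in serum-free induction medium; 8-point half-log series from 100 uM in 0.5% DMSO. FOXO3 mRNA by TaqMan qRT-PCR, normalized to ACTB/GAPDH/POLR2A; bidirectional fit versus DMSO.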

Read-out in assay [8]: ABC Transporter (ABCB1), ABCB1 (gene 5243)
Nature of the assay: LTEA_HepaRG_ABCB1: Life Technologies and Expression Analysis (LTEA) Assay for ABC Transporter (ABCB1) using HepaRG (AID 2283460). The gist of the method:
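HepaRG cells exposed in duplicate for 48 h in serum-free induction medium to eight half-log concentrations up to 100 uM in 0.5% DMSO. ABCB1 mRNA quantified by qRT-PCR, normalised to ACTB, GAPDH and POLR2A; fitted bidirectionally versus DMSO.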

Read-out in assay [9]: growth arrest and DNA damage 45 (GADD45B), GADD45B (gene 4616)
Nature of the assay: LTEA_HepaRG_GADD45B: Life Technologies and Expression Analysis (LTEA) Assay for growth arrest and DNA damage 45 (GADD45B) using HepaRG (AID 2283461). The gist of the method:
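Differentiated HepaRG cells, plated 48 h then switched to serum-free induction medium, were exposed 48 h in duplicate to eight half-log concentrations from 100 uM in 0.5% DMSO; mRNA quantified by qRT-PCR, normalized to ACTB/GAPDH/POLR2A, bidirectional fit versus DMSO.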

Read-out in assay [10]: ABC Transporter (ABCB11), ABCB11 (gene 8647)
Nature of the assay: LTEA_HepaRG_ABCB11: Life Technologies and Expression Analysis (LTEA) Assay for ABC Transporter (ABCB11) using HepaRG (AID 2283463). In outline:
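Differentiated human HepaRG cells in serum-free induction medium, dosed in duplicate for 48 h. Eight-point half-log series from 100 uM in 0.5% DMSO; ABCB11 mRNA by qRT-PCR, normalized to ACTB, GAPDH, POLR2A, fitted bidirectionally versus DMSO.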

Read-out in assay [11]: ABC Transporter (ABCC2), ABCC2 (gene 1244)
Nature of the assay: LTEA_HepaRG_ABCC2: Life Technologies and Expression Analysis (LTEA) Assay for ABC Transporter (ABCC2) using HepaRG (AID 2283464). In outline:
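HepaRG cells were plated 48 h, switched to serum-free induction medium, then exposed in duplicate for 48 h to 8 concentrations (top 100 uM, half-log steps, 0.5% DMSO). ABCC2 mRNA was measured by qRT-PCR normalized to ACTB/GAPDH/POLR2A; bidirectional fitting versus DMSO.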

Read-out in assay [12]: Broad substrate specificity ATP-binding cassette transporter ABCG2 (Homo sapiens) (UniProt Q9UNQ0)
Nature of the assay: LTEA_HepaRG_ABCG2: Life Technologies and Expression Analysis (LTEA) Assay for ABC Transporter (ABCG2) using HepaRG (AID 2283465). The gist of the method: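 Differentiated HepaRG cells were exposed for 48 h in serum-free induction medium to 8 half-log concentrations, top 100 uM, in 0.5% DMSO. ABCG2 mRNA was measured by qRT-PCR, normalized to ACTB, GAPDH and POLR2A, with bidirectional fitting versus DMSO.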

Read-out in assay [13]: ATP-citrate lyase (ACLY), ACLY (gene 47)
Nature of the assay: LTEA_HepaRG_ACLY: Life Technologies and Expression Analysis (LTEA) Assay for ATP-citrate lyase (ACLY) using HepaRG (AID 2283466). In outline: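 Differentiated HepaRG cells exposed 48 h in serum-free induction medium to eight half-log concentrations up to 100 uM in 0.5% DMSO, duplicates. Transcript measured by Fluidigm TaqMan qRT-PCR, normalized to ACTB, GAPDH, POLR2A; bidirectional fit versus DMSO.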

Read-out in assay [14]: Peroxisomal acyl-coenzyme A oxidase 1 (ACOX1) gene, ACOX1 (gene 51)
Nature of the assay: LTEA_HepaRG_ACOX1: Life Technologies and Expression Analysis (LTEA) Assay for Peroxisomal acyl-coenzyme A oxidase 1 (ACOX1) gene using HepaRG (AID 2283467). The gist of the method:
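HepaRG cells, plated 48 h then switched to serum-free induction medium, were exposed in duplicate for 48 h to 8-point half-log concentrations up to 100 uM in 0.5% DMSO. ACOX1 mRNA was measured by qRT-PCR, normalized to ACTB/GAPDH/POLR2A, and fitted bidirectionally versus DMSO.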

Read-out in assay [15]: Alkaline Phosphatase, Placental (ALPP) gene, ALPP (gene 250)
Nature of the assay: LTEA_HepaRG_ALPP: Life Technologies and Expression Analysis (LTEA) Assay for Alkaline Phosphatase, Placental (ALPP) gene using HepaRG (AID 2283468). The gist of the method: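 Differentiated human HepaRG cells were plated and cultured 48 h, then exposed in duplicate for 48 h in serum-free induction medium to eight half-log concentrations from 100 uM in 0.5% DMSO. ALPP mRNA was measured by TaqMan qRT-PCR, normalized to ACTB, GAPDH, POLR2A.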

Read-out in assay [16]: Bcl-2 (BAD) gene, BAD (gene 572)
Nature of the assay: LTEA_HepaRG_BAD: Life Technologies and Expression Analysis (LTEA) Assay for Bcl-2 (BAD) gene using HepaRG (AID 2283469). The gist of the method:
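Differentiated HepaRG cells were exposed in duplicate in 0.5% DMSO for 48 h to eight-point half-log concentrations up to 100 uM. BAD mRNA was measured by Fluidigm TaqMan qRT-PCR, normalized to ACTB, GAPDH and POLR2A, and fitted bidirectionally against DMSO.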

Read-out in assay [17]: Bcl-2 (BAX) gene, BAX (gene 581)
Nature of the assay: LTEA_HepaRG_BAX: Life Technologies and Expression Analysis (LTEA) Assay for Bcl-2 (BAX) gene using HepaRG (AID 2283470). In outline:
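Concentration-response endpoint fitted in both directions relative to 0.5% DMSO vehicle. Human HepaRG cultures receive test chemicals for 48 h at up to 100 uM; BAX mRNA is quantified by qRT-PCR against housekeeping genes.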

Read-out in assay [18]: ABC Transporter (ABCC3), ABCC3 (gene 8714)
Nature of the assay: LTEA_HepaRG_ABCC3: Life Technologies and Expression Analysis (LTEA) Assay for ABC Transporter (ABCC3) using HepaRG (AID 2283462). The gist of the method: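 HepaRG cells in serum-free induction medium were exposed for 48 h in duplicate to 8-point half-log concentrations topping at 100 uM in 0.5% DMSO. ABCC3 mRNA was measured by qRT-PCR normalized to ACTB, GAPDH and POLR2A, with bidirectional fitting versus DMSO.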

SMILES strings stand for the structures. Calls of active or inactive are those of the source. How the source made its calls: active means hit-call score of the fitted dose curve at least 0.9, where 1 is the maximum; inactive means score below 0.9.

Chain of Broad substrate specificity ATP-binding cassette transporter ABCG2 (Homo sapiens) (Q9UNQ0 whole entry, looked up): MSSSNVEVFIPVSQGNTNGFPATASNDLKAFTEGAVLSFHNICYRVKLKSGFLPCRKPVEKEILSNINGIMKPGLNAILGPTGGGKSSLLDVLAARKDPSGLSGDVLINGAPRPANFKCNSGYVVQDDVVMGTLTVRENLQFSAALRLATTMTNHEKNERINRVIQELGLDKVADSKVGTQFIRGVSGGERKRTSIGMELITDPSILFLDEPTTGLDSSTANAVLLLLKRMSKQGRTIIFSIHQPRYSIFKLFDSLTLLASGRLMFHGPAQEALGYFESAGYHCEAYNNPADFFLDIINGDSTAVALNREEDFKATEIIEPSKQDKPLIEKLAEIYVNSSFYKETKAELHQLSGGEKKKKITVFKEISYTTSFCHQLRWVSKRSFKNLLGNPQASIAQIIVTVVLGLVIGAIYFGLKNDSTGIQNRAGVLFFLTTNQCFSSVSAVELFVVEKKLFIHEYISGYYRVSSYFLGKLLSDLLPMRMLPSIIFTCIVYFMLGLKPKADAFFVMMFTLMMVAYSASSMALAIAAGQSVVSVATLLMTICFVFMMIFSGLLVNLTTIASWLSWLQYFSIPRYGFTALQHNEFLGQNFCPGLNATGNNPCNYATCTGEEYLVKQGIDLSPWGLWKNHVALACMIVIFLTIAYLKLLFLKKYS

For the molecule `Cc1cc(C)c(O)c(C)c1`, the result in [1], in assay [2], in assay [4], in [5], in assay [6] and in assay [7] was inactive. Also, the call in assay [8], in [9], in assay [10], in assay [12], in assay [13] and in assay [14] was inactive. Moreover, the outcome in assay [15], in assay [16] and in assay [17] was inactive. The AC50 in assay [3] is 50 µM (active); in [11] it was 26.8 µM (active).
For `CCc1nn(C2CCCCC2)c2cc(C3(C#N)CCC(C(=O)O)CC3)ccc12` (centres undefined), the concentration at half-maximal activity (AC50) in [1] is 77.2 µM (active); in assay [2], 83.7 µM (active); in assay [3] it was 14.4 µM (active); in [4], 8.95 µM (active); in assay [5] it was 86 µM (active); in assay [6], 77.6 µM (active). For the same molecule, the AC50 was 82.8 µM (active) in assay [10], 13 µM (active) in assay [12], 25.5 µM (active) in assay [13] and 50 µM (active) in assay [17]. For the same molecule, the result in assay [7], in assay [9], in assay [11], in assay [14] and in assay [16] was inactive.
For `CC(C)(C)c1cc(C(C)(C)C)c(O)c(C(C)(C)C)c1`, the result in assay [1], in assay [2], in assay [3], in [4], in assay [5] and in assay [6] was inactive. Besides, the outcome in assay [7], in assay [9], in [10], in [13], in assay [14] and in assay [15] was inactive. For the same molecule, the molecule was called inactive in assay [16] and in assay [17]. Moreover, the concentration at half-maximal activity (AC50) in assay [11] is 50 µM (active); in [12], 20.9 µM (active).
As to `CC1=C(/C=C/C(C)=C/C=C/C(C)=C/C(=O)O)C(C)(C)CCC1`, the AC50 was 9.37 µM (active) in [1]; 0.446 µM (active) in assay [2]; 35.9 µM (active) in assay [3]; 5.84 µM (active) in assay [4]; 0.81 µM (active) in assay [8]; 29.4 µM (active) in assay [10]. Besides, the AC50 in assay [12] is 3.14 µM (active); in assay [17], 20.4 µM (active). The call in assay [5], in [6], in assay [7], in assay [9], in assay [11] and in assay [13] was inactive. The outcome in [14] and in [16] was inactive.
Take `CC(C)CCCCCCOC(=O)CCCCC(=O)OCCCCCCC(C)C`: the result in assay [1], in assay [2], in assay [4], in [5], in assay [6] and in assay [7] was inactive. Also, the molecule was classed as inactive in assay [9], in [10], in assay [11], in assay [12], in assay [13] and in assay [14]. In addition, the molecule was classed as inactive in assay [16] and in assay [17]. Also, the AC50 in assay [3] is 50 µM (active).
As for `CCCCC(CC)COC(=O)CCCCC(=O)OCc1ccccc1` (centres undefined), the molecule was called inactive in [1], in assay [2], in assay [4], in assay [5], in assay [6] and in [7]. In addition, the outcome in assay [8], in assay [9], in [18], in assay [10], in [11] and in assay [12] was inactive. For the same molecule, the result in assay [13], in assay [14] and in [17] was inactive. Further, the AC50 in assay [3] was 50 µM (active).
Regarding `C#C[C@]1(O)CC[C@H]2[C@@H]3CCC4=CC(=O)CC[C@@H]4[C@H]3CC[C@@]21C`, the call in [2], in assay [3], in assay [4], in assay [5], in assay [6] and in [7] was inactive. For the same molecule, the outcome in assay [9], in assay [13], in assay [14], in assay [16] and in [17] was inactive. For the same molecule, the AC50 in assay [10] was 0.24 µM (active); in assay [11], 50 µM (active); in assay [12], 15.4 µM (active).
For `CN(C)C=O`, the outcome in assay [1], in assay [2], in [3], in assay [4], in assay [5] and in assay [6] was inactive. Also, the result in [7], in assay [9], in assay [10], in [11], in assay [12] and in [13] was inactive. The outcome in assay [14], in assay [16] and in [17] was inactive.

The values above are taken from PubChem BioAssay (EPA / NIEHS).
